# Laboratory results as given in PubChem BioAssay.
# Active and inactive are the calls of the source.
# Key:
# [1] = binders of probe aFSTL3 on microarray, primary screen, stem cell growth factor project, biochemical, small-molecule microarray, fluorescence 635/667 (AID 1064); settings: higher = more signal;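 note: measures binding of the biotinylated anti-FSTL3 antibody to printed compounds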
# [2] = binders from COS7 lysate, DM2A8 probe, primary screen, torsin A project, cell lysate, small-molecule microarray, fluorescence 635/667 (AID 1065); settings: higher = more signal, COS7 lysate expressing mutant human TOR1A
# [3] = binders of probe aFGF2 on microarray, primary screen, stem cell growth factor project, biochemical, small-molecule microarray, fluorescence 635/667 (AID 1067); settings: higher = more signal;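 note: measures binding of biotinylated aFGF2 protein to printed compounds on slides; z-score merges feature fluorescence and signal-to-noise across triplicate slides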
# [4] = binders of probe aFGF10 on microarray, primary screen, stem cell growth factor project, biochemical, small-molecule microarray, fluorescence 635/667 (AID 1071); settings: higher = more signal;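 note: score merges 667 nm spot intensity and signal to noise from triplicate slides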
# [5] = biological target: Neurogenic locus notch homolog protein 2 (Homo sapiens) (UniProt Q04721); assay: Notch2 binders on small-molecule microarrays, primary screen, biochemical, small-molecule microarray, 635 nm fluorescence, stem cell growth factors (AID 1073); settings: Notch2 binding, higher = more signal
# [6] = biological target: Pro-neuregulin-1, membrane-bound isoform (Homo sapiens) (UniProt Q02297); assay: NRG1 binders on small-molecule microarrays, primary screen, psychiatric disease protein project, biochemical, small-molecule microarray, fluorescence 635/667 (AID 1075); settings: NRG1 binding, 635 nm fluorescence, higher = more signal;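 note: score combines 667 nm spot fluorescence with signal to noise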
# [7] = test system: Neuregulin-1 EGF-like domain; assay: binders of neuregulin-1 EGF-like domain, primary screen, biochemical, small-molecule microarray, 635 nm fluorescence (AID 1081); settings: small-molecule microarray binding, higher = more signal;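 note: binding of the protein to compounds printed on small-molecule microarray slides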
# [8] = FRG1 promoter luciferase signal modulators, primary screen, FRG1 inhibition for FSHD, cell-based, C2C12 myotubes, firefly/Renilla luciferase, luminescence (AID 1084); settings: higher = more signal, called active from +8 up or from −8 down
# [9] = binders of probe aFST on microarray, primary screen, stem cell growth factor project, biochemical, small-molecule microarray, fluorescence 635/667 (AID 1086); settings: higher = more signal;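 note: score merges 667 nm fluorescence with signal-to-noise of each printed compound spot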
# [10] = binders of probe aHhip on microarray, primary screen, stem cell growth factor project, biochemical, small-molecule microarray, fluorescence 635/667 (AID 1087); settings: higher = more signal;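 note: score merges spot fluorescence at 667nm with spot signal to noise ratio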
# [11] = test system: PRMT1 (protein arginine N-methyltransferase 1); assay: PRMT1 binders on small-molecule microarrays, primary screen, biochemical, small-molecule microarray, 635 nm fluorescence (AID 1088); settings: small-molecule microarray binding, higher = more signal;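 note: binding of Prmt1 protein to compounds spotted on small-molecule microarray slides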
# [12] = yeast growth modulation, basal conditions, primary screen, YJM789 clinical isolate, OD600, 24 h (AID 1089);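 note: growth of clinical yeast isolate S. cerevisiae YJM 789 seeded 1000 cells per well; test concentration not given here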; settings: S. cerevisiae YJM789 growth, higher = more signal, called active from +8 up or from −8 down
# [13] = fission yeast growth modulation, primary screen, strain 972, OD600, 24 h, no modulator (AID 1090);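 note: basal condition with compound alone and no growth modifier present; test concentration not given here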; settings: S. pombe 972 growth, higher = more signal, called active from +8 up or from −8 down
# [14] = S. cerevisiae growth modulation with rapamycin, primary screen, strain BY4716, OD600, 96 h (AID 1091); settings: higher = more signal, called active from +8 up or from −8 down; note: test concentration not given here
# [15] = biological target: Torsin-1A-interacting protein 2 (Homo sapiens) (UniProt Q8NFQ8); assay: LULL1 binders on small-molecule microarray, primary screen, cell lysate, human LULL1 lysate, 635/667 nm fluorescence (AID 1092); settings: hLULL1 lysate binding, 635 nm fluorescence, higher = more signal;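 note: probe is lysate of COS7 cells overexpressing human LULL1; score merges per-feature 667 nm fluorescence with signal-to-noise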
# [16] = E. coli growth modulation, two-sided OD650, primary screen, E. coli filamentation project, strain DRC41, 24 h (AID 1093); settings: OD650, 24 h, higher = more signal, called active from +8 up or from −8 down;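 note: MC1000 strain lacking acrAB efflux and sulA so SOS filamentation is blocked; test concentration not given here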
# [17] = small-molecule microarray binders of probe aLefty2, primary screen, biochemical, biotinylated probe, 635/667 nm fluorescence (AID 1094); settings: higher = more signal;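 note: score merges spot fluorescence near 667 nm with spot signal-to-noise ratio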
# [18] = test system: Noggin (protein binding on small-molecule microarray); assay: Noggin binders on small-molecule microarray, primary screen, biochemical, 635/667 nm fluorescence (AID 1095); settings: 635 nm fluorescence, higher = more signal;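 note: score merges 667 nm feature fluorescence with signal to noise over triplicate slides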
# [19] = biological target: Neurogenic locus notch homolog protein 3 (Homo sapiens) (UniProt Q9UM47); assay: NOTCH3 binders on small-molecule microarray, primary screen, biochemical, 635/667 nm fluorescence (AID 1096); settings: NOTCH3 binding, 635 nm fluorescence, higher = more signal
# [20] = small-molecule microarray binders of probe aEGFR, primary screen, biochemical, biotinylated probe, 635/667 nm fluorescence (AID 1097); settings: higher = more signal;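 note: probe is a biotinylated anti-EGFR antibody binding compounds printed on slides; score combines fluorescence near 667 nm and signal to noise of each spot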
# Pro-neuregulin-1, membrane-bound isoform (Homo sapiens), sequence (Q02297 whole entry, looked up, the tested form may be a part, canonical isoform): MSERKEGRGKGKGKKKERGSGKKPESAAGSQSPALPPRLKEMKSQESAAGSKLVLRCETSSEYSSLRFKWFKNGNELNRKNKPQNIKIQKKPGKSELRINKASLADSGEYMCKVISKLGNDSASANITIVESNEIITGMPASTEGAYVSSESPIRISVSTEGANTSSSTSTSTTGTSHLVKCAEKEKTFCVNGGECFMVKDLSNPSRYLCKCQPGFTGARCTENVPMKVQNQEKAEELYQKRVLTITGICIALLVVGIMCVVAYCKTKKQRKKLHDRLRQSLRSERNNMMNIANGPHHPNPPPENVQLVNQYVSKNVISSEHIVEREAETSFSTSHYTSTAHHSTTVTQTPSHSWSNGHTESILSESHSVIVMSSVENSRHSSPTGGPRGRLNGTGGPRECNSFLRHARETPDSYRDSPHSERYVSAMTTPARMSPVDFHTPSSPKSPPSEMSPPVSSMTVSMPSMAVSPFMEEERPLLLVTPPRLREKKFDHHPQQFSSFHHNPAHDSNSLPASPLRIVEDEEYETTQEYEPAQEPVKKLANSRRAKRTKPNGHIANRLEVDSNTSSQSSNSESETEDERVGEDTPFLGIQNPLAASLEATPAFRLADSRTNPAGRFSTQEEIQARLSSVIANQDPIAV
# Neurogenic locus notch homolog protein 3 (Homo sapiens), sequence (Q9UM47 whole entry, looked up): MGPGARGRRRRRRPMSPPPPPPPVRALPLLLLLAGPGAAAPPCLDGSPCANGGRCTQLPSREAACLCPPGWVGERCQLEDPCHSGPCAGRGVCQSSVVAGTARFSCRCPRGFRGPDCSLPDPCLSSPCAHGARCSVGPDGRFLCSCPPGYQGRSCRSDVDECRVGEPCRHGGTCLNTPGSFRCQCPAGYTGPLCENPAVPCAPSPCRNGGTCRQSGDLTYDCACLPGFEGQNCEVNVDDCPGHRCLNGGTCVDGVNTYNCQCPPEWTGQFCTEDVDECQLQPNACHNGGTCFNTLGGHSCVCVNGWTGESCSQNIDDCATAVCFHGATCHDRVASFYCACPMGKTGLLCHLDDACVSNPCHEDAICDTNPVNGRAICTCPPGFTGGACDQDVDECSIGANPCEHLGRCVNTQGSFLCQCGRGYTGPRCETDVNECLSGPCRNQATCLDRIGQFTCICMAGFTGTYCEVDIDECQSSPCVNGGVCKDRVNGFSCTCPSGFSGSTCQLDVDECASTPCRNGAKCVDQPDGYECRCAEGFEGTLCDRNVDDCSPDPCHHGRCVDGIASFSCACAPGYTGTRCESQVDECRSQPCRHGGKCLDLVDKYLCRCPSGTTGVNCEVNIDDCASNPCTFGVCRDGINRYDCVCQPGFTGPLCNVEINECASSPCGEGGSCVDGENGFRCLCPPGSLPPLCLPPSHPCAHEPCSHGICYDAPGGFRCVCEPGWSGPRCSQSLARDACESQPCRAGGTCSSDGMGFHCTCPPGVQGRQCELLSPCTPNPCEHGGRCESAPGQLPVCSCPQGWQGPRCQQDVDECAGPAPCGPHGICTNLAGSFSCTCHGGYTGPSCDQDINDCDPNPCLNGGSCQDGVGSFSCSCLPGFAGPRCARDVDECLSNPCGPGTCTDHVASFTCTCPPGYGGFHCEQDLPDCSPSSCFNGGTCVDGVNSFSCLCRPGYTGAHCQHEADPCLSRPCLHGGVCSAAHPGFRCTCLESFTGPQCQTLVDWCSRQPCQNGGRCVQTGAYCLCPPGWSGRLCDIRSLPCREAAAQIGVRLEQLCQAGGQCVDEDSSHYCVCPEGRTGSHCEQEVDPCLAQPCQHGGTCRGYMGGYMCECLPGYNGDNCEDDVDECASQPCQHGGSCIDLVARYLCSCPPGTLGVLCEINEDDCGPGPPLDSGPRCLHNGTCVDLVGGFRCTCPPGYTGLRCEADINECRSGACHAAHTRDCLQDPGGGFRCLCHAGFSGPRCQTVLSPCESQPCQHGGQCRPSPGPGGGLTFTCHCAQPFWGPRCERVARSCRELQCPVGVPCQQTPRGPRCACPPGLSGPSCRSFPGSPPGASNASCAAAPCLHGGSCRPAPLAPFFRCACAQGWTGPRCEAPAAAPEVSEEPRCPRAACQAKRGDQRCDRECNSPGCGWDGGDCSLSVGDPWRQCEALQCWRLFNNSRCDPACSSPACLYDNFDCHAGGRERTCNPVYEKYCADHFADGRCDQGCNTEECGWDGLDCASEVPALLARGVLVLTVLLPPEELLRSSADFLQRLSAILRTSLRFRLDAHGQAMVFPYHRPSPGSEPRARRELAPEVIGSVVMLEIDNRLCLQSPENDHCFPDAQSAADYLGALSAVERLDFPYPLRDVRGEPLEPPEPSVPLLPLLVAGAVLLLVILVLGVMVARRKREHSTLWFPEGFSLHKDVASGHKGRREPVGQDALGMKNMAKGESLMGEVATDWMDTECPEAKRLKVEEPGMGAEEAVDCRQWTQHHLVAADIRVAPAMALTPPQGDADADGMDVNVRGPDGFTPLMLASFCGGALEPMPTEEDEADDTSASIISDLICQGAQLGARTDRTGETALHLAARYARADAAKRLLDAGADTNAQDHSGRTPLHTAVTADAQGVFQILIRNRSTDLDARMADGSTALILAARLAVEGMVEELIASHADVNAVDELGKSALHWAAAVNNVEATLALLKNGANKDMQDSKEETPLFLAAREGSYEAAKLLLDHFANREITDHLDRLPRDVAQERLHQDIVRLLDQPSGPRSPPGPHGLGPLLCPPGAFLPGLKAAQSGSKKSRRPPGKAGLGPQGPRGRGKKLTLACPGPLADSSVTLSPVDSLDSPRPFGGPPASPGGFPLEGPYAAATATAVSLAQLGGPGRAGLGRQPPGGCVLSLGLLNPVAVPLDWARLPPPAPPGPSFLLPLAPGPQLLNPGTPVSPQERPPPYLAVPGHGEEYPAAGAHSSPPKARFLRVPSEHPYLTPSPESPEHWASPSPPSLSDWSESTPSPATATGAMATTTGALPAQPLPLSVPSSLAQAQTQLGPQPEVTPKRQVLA
# Torsin-1A-interacting protein 2 (Homo sapiens), sequence (Q8NFQ8 whole entry, looked up): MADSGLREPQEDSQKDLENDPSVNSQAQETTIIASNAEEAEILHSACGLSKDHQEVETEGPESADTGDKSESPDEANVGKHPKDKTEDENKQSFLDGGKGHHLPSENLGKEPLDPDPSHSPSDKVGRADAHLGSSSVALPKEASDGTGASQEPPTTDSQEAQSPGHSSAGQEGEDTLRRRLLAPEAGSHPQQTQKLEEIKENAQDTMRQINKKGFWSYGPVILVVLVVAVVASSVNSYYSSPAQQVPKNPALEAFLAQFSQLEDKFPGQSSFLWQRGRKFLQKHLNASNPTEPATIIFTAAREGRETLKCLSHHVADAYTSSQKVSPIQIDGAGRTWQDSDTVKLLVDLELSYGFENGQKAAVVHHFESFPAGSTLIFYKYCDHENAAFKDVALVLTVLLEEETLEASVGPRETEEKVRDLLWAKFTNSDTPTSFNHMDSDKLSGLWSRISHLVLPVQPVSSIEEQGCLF
Structure (SMILES),composite z-score [1],composite z-score [2],composite z-score [3],composite z-score [4],composite z-score [5],composite z-score [6],composite z-score [7],z-score [8],composite z-score [9],composite z-score [10],composite z-score [11],z-score [12],z-score [13],z-score [14],composite z-score [15],z-score [16],composite z-score [17],composite z-score [18],composite z-score [19],composite z-score [20]
COC(=O)[C@@]1(Cc2ccccc2)[C@H]2c3cc(C(=O)N4CCCC4)n(C)c3C[C@H]2CN1C(=O)c1ccccc1,0.483,-0.207,0.107,-0.0646,1.67,1.51,1.25,0.121 (inactive),0.882,1.72,0.0683,0.29 (inactive),0.68 (inactive),0.0928 (inactive),3.35,0.391 (inactive),0.0165,0.0182,0.732,0.287
COCCOC(=O)N1C(=O)[C@@]2(c3cc(C#CCC(C(=O)OC)C(=O)OC)ccc31)[C@H](C(=O)N1CCN(c3ncccn3)CC1)[C@H]1C(=O)O[C@H](c3ccccc3)[C@H](c3ccccc3)N1[C@@H]2c1ccc(OCCO)cc1,-0.462,0.185,-0.0293,0.0875,0.213,0.386,1.06,-0.644 (inactive),0.0723,-0.0088,1.55,-0.485 (inactive),0.196 (inactive),5.21 (inactive),2.26,1.36 (inactive),-0.184,0.668,0.946,-0.141
CCCCCCCCCCC(O)C1C=CC2C(=O)N(Cc3ccccc3)C(=O)C2N1n1cnnc1 (stereo not given),0.794,0.0622,0.279,0.137,0.53,0.919,0.843,1.91 (inactive),1.08,0.582,1.14,0.187 (inactive),-0.25 (inactive),-0.976 (inactive),2.75,-1.45 (inactive),0.326,-0.331,0.55,0.0773
Cc1ccccc1C(O)C1C=CC2C(=O)N(C)C(=O)C2N1Nc1ccccc1 (stereo not given),0.413,0.526,-0.0035,0.0865,1.22,2.05,1.14,0.772 (inactive),0.842,-0.0994,1.25,-0.145 (inactive),-0.885 (inactive),-0.0194 (inactive),2.98,-1.43 (inactive),0.149,-0.657,0.993,-0.0634
O=C(CCN1CCOCC1)c1cccc(O)c1,-0.302,1.79,-0.0521,0.628,1.31,1.23,1.17,-1.28 (inactive),0.852,-0.0953,1.3,-1.35 (inactive),-5.52 (inactive),-1.01 (inactive),0.571,-2.03 (inactive),0.197,0.645,1.07,0.234
